Shown is part of a subset that was picked to be rich in hits.
Dicer processing: human Dicer pre-microRNA cleavage inhibition. Q9UPY3. cat-ELCCA pre-miR-21 Dicer processing, chemiluminescence; stronger effect = higher value. z-score at 25 µM. 47,000 tested, 6% active. AID 1347074; in the data active means z-score above about 3, passing the limit was not always enough;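 further: plate controls were vehicle for no effect and no enzyme for full effect; higher signal means more uncleaved substrate so more Dicer inhibition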
Starred values were filed as active, the others as inactive.

SMILES	Dicer processing
OC(C#CCN1CCOCC1)c1cccs1 (stereo not given)	4*
COc1ccc(O)c(C2=NN3C(C2)c2ccccc2OC3c2ccc(F)cc2)c1 (stereo not given)	2.4
CCC(C(=O)NNC(=O)c1ccc(N(C)C)cc1)c1ccccc1 (stereo not given)	0.09
S=c1[nH]nc(NC2CCCCC2)s1	0.77
COc1cc(C2c3c(oc4ccccc4c3=O)C(=O)N2Cc2ccccc2Cl)ccc1O (stereo not given)	3.2*
Nc1c(C(=O)Nc2ccc(Cl)cc2)sc2nc3c(cc12)CCCCC3	0.82
CC(C)CNC(=S)NCCNC(=O)OC(C)(C)C	-0.75
O=C(O)CCCC(=O)Nc1ccn(-c2ccccc2)n1	0.09
Cc1ccc(S(=O)(=O)c2cc(C(F)(F)F)cc(C(F)(F)F)c2)cc1	0.23
Clc1ccccc1CN1CCN(Cc2cccnc2)CC1	1.4
Cc1c(-c2nnnn2-c2ccccc2)cnc2ccccc12	0.57
Cc1ccc(C(=O)CSc2nnc(C)n2-c2ccc(OCc3ccccc3)cc2)cc1	-0.35
COC(=O)c1sc(N2C(=O)c3oc4ccc(C)cc4c(=O)c3C2c2ccccc2F)nc1C (stereo not given)	0.21
CC(C)CCCC(C)C1CCC2C3CC(O)[C@@]4(O)CC(O)CCC4(C)C3CCC12C (stereo not given in full)	-0.68
Cc1cc(/C=C2\N=COC2=O)ccc1C(F)(F)F	4.1*
O=C(O)C1C2C=CC(C2)C1C(=O)N1CCc2ccccc21 (stereo not given)	2.5
CCOC(=O)COc1ccc2c(-c3ccccc3)cc(=O)oc2c1	1.1
COc1ccc(C2Nc3ccccc3-c3nnc(SC)nc3O2)cc1 (stereo not given)	1.5
Cc1ccc2nc(C)cc(N3CCOCC3)c2c1	4.4*
N/C(=N/OC(=O)Nc1ccc(Cl)cc1)c1csc([N+](=O)[O-])c1	5*
COc1ccc(N2C(=O)CSC2c2ccc(Br)cc2)cc1 (stereo not given)	1.3
COc1ccccc1-c1c(C(F)(F)F)oc2c(CN3CCCC3)c(O)ccc2c1=O	2.4
Cc1c(-c2nc(-c3cc(C(F)(F)F)cc(C(F)(F)F)c3)no2)oc2ccccc12	-0.31
CCOC(=O)c1snc2c(=O)[nH]cnc12	2.2
O=C1N(CCc2ccccc2)c2ccc(Cl)cc2C1(O)c1c[nH]c2ccccc12 (stereo not given)	1.6
SMILES	Dicer processing
Cc1csc2nc(CN3CCOCC3)[nH]c(=O)c12	-0.93
Cc1cc(C)c2c(N)c(C(=O)c3ccccc3)sc2n1	-0.42
COc1ccc(-c2nnc(-c3ccncc3)o2)cc1	-0.79
NC(=O)CN1C(C(=O)c2ccccc2)=C(N2CCOCC2)c2ccccc2S1(=O)=O	0.95
O=C(NNc1ccc(-c2csnn2)cc1)Nc1ccc(Cl)cc1	0.77
O=C(CCc1ccccc1)Nc1nc2n(n1)C(c1ccc(F)cc1)C=C(c1ccccc1)N2 (stereo not given)	1.1
CCOC(=O)c1c(C)oc2c1c1c(c3ccccc32)OCN(CC2CCCO2)C1 (stereo not given)	-0.52
CC(C)c1ccc(/C=C2\Sc3ccccc3NC2=O)cc1	-0.57
O=C(C1CC1)N1CCc2ccccc21	3.3*
CC(C)Nc1nc(NCCO)nc(N2CCOCC2)n1	0.16
CCOC(=O)C1=C(C)Nc2nc3ccccc3n2C1c1ccc(O)cc1 (stereo not given)	-0.38
CCOc1cc(C2Nc3ccccc3-c3nnc(SC)nc3O2)ccc1O (stereo not given)	5*
CCOC(=O)C1=C(C)NC2=C(C(=O)CC(C)(C)C2)C1c1ccc(OC)cc1OC (stereo not given)	0.08
CC(=O)Nc1ccc(S(=O)(=O)Oc2ccccc2Cl)cc1	-1.1
Cn1c(=O)c(N2CCCCC2)c2c3c(cccc31)C(=O)c1ccccc1-2	-1.9
COc1ccc(NC(=O)Nc2nnc(COc3ccccc3F)s2)cc1	3.5*
CCOC(=O)NC(=O)C(=CNc1sc(C)c(C)c1C(=O)OCC)C(=O)NC(=O)OCC	-0.22
COC(=O)c1cc2nc(-c3cccs3)cc(C(F)(F)F)n2n1	-0.66
N#Cc1ccc(C2NC(=O)c3ccccc3N2)cc1 (stereo not given)	-1.5
Nc1ccc(Cc2ccncc2)cc1	0.52
Cc1cc(C)c2oc(-c3cccc(N)c3)nc2c1	1.9
CCSc1nc(N)c(Br)c(=O)[nH]1	9.4
COC(=O)c1sc(N2C(=O)c3oc4ccccc4c(=O)c3C2c2cccc(O)c2)nc1C (stereo not given)	3.8*
Fc1ccc(OCc2nnc3n2N=C(c2ccc(Br)cc2)CS3)cc1	-1
Cn1c(/C=C/c2ccccc2)nc2ccccc21	3.7*
SMILES	Dicer processing
O=C(CC1(O)C(=O)Nc2ccc(Cl)cc21)c1ccc(Cl)cc1 (stereo not given)	-0.72
COc1cccc(OC)c1C(=O)Oc1ccc2c(=O)c(Oc3ccccc3Br)coc2c1	2.5
O=C1c2ccccc2-c2ccc(Br)cc21	1.3
Cc1ncc(CCCCN(C)C)c2c1[nH]c1ccccc12	7.7*
CCN(C(=S)Nc1ccc(C)cc1)c1ccccc1	1.6
CN1C(=O)C(O)(CC(=O)c2ccc3c(c2)OCO3)c2ccccc21 (stereo not given)	1.8
O=C(CSc1ncnc2sc(-c3ccccc3)cc12)c1cccs1	-0.64
